# Reference: publication PMC4336329 (PLoS ONE, 2015)
# About 14,000 (4.5%) of roughly 310,000 compounds showed an effect of 50% or more. Effects have a minus sign here. Only a selection was taken, and strong results are over-represented in it overall.
# Biological target: human ether-à-go-go-related gene (hERG) potassium channel (human, UniProt Q12809)
# Assay: primary screen, population patch clamp on CHO cells stably expressing hERG; higher = less effect of the substance
# 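Further: peak tail current of the secondary pulse compared with the same well before compound.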
# human ether-à-go-go-related gene (hERG) potassium channel, sequence (Q12809 whole entry, looked up): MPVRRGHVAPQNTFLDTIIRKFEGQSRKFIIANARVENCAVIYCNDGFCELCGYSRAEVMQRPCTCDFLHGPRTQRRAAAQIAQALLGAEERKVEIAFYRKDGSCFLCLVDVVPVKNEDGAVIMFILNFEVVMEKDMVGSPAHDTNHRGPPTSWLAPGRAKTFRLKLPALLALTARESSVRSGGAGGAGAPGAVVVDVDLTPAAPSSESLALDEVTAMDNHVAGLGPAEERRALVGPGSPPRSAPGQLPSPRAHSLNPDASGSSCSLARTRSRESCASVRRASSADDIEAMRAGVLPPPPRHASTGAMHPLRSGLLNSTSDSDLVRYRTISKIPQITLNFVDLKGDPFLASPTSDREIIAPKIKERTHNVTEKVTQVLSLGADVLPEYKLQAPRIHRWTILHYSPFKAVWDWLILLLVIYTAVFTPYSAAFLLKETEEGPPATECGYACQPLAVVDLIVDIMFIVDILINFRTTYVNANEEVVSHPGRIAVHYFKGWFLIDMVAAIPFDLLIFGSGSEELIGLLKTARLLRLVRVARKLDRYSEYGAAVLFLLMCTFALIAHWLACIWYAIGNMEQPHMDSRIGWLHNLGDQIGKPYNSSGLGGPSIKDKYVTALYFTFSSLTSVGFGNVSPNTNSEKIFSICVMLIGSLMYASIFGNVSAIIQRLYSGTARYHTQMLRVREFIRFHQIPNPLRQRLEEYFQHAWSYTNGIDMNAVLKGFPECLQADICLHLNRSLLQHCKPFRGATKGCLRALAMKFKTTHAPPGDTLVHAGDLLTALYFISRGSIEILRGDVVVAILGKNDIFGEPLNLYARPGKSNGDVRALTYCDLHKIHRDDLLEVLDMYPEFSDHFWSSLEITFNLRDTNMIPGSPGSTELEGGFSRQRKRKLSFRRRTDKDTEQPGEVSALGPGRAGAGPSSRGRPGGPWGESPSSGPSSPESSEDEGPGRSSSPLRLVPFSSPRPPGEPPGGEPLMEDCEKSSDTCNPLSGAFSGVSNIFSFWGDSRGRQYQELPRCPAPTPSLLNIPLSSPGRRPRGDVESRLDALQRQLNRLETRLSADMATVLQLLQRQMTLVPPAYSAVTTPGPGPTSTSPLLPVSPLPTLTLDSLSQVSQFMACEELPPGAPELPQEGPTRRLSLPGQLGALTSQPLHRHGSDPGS
row,Compound,"hERG current change (%, negative = inhibition) at 10uM [%]"
1,CCCCCCn1nc(C(=O)N(CC(C)C)c2c(N)n(CCCC)c(=O)[nH]c2=O)c2ccccc2c1=O,-51.9
2,COc1cccc(-c2ccc(NC(=O)C3CCCN(Cc4ccc(CO)o4)C3)cc2)c1 (stereo not shown),2.83
3,O=C(Nc1nnc(CCN2CCCCC2)s1)c1cccc(Cl)c1,-10.8
4,O=S(=O)(c1ccc(Cl)cc1)c1nc(-c2ccco2)oc1N1CCCCC1,-7.91
5,Cc1cc(C)nc(S/C=C/C(=O)c2ccccc2F)n1,5.02
6,Cc1ccc(-n2nc3c(c2NC(=O)c2ccc4c(c2)OCO4)CS(=O)C3)cc1 (stereo not shown),7.09
7,Cc1[nH]c2c(C(=O)N3CCCC(CCC(=O)NCc4ccccc4F)C3)cccc2c1C (stereo not shown),3.39
8,C=CCn1c(SCC(=O)C(C)(C)C)nnc1-c1cccs1,-14.3
9,O=P(c1ccccc1)(c1ccccc1)C(c1ccco1)N1CCOCC1 (stereo not shown),9.93
10,CS(=O)(=O)c1ccccc1C(=O)NCCC(c1ccccc1)c1ccccc1,-51.9
11,Cc1cc(C)c(NC(=O)c2cn3c4c(c(N5CCN(C)CC5)c(F)cc4c2=O)OCC3C)c(C)c1 (stereo not shown),-51.7
12,Cn1c(Cc2cccs2)nnc1SCC(=O)Nc1ccccc1F,1.93
13,COc1ccc(-c2nnnn2C(C)C)cc1,-0.893
14,FC(F)(F)c1cnc(N2CCC(=NOCc3ccc(Cl)cc3)CC2)c(Cl)c1,29.6
15,Cn1c(CC(=O)Nc2ccccc2F)nnc1SCC(=O)Nc1nccs1,18.6
16,CC(C)CCN1CCN(Cc2ccc(N3CCNC3=O)cc2)CC1CCO (stereo not shown),-20.1
17,CCc1ccc(NC(=O)Cc2ccc(-n3cccc3)cc2)cc1,0.973
18,Cc1ccc(Cn2ccnc2C(=O)Nc2ccccc2)cc1,6.59
19,Cc1ccc(OCC(=O)NCCc2c[nH]c3ccccc23)cc1,17.1
20,CN1c2ccccc2Oc2nnc(Cl)cc21,-5.87
21,COc1ccc(C(CNC(=O)C(=O)Nc2ccc3c(c2)OCO3)N2CCN(C)CC2)cc1 (stereo not shown),-50.9
22,O=C(NC1=NCCS1)C1CC2CCC1C2 (stereo not shown),2.05
23,CCOC(=O)Cn1c(=N)n(CCOc2cccc(C)c2)c2ccccc21.Cl,-62.2

row,Compound,"hERG current change (%, negative = inhibition) at 10uM [%]"
1,O=C(Nc1ccccc1)c1cc(S(=O)(=O)N2CCCCC2)ccc1N1CCOCC1,1.08
2,Nc1ccc2nc3c(c(Cl)c2c1)CCCC3,-22.7
3,COc1cc(CNCc2ccccc2)ccc1OCC(O)c1ccccc1.O=C(O)C(=O)O (stereo not shown),-24.9
4,Fc1cccc(Cc2noc(CN3CCCN(C4Cc5ccccc5C4)CC3)n2)c1,-86.5
5,COCCCn1c(SCC(N)=O)nnc1-c1ccccc1,-0.75
6,COc1ccc(C)cc1NC(=O)CSc1nnc(-c2ccccn2)n1Cc1ccco1,-15.8
7,O=C(CSc1ncnc2ccccc12)NCC(=O)c1ccccc1,1.57
8,CCOC(=O)C1CCCN(C(=O)c2ccc(-c3ccc([N+](=O)[O-])cc3)o2)C1 (stereo not shown),-56.1
9,CSc1ccccc1NC(=O)COc1ccc(Cl)cc1,-17.5
10,O=C(c1ccco1)N1CCN(S(=O)(=O)c2ccc(Oc3ccccc3)cc2)CC1,-31.5
11,CC1(C)CC(=O)c2c(O)c(-c3ccccc3)c(=O)n(-c3ccccc3)c2C1,-6.83
12,O=C(Nc1nnc(-c2cccs2)o1)C1CC1,3.93
13,CCC(C)c1ccccc1OCCCN(C)Cc1ccccc1 (stereo not shown),-27
14,O=C(NCCSCc1ccccc1)c1ccc(C2SCC(=O)N2Cc2ccccc2)cc1 (stereo not shown),-8.07
15,CCc1ccc2c(CN3CCc4cc(OC)c(OC)cc4C3)cc(=O)oc2c1,-66
16,CCn1cc(CN2CCC(C(=O)Nc3ccc(Oc4cccnc4)cc3)CC2)c(C)n1,-18.4
17,Cc1c2cnn(CC(=O)NCCCN3CC(C)CC(C)C3)c(=O)c2c(C)n1Cc1ccccc1Cl (stereo not shown),-36.7
18,Cc1cccc(C(=O)N2CCC(=O)N(C(COCc3ccc(Cl)cc3)Cc3ccccc3)CC2)c1 (stereo not shown),-25.7
19,CC(NC(=O)/C=C/c1ccccc1[N+](=O)[O-])C1CC2CCC1C2 (stereo not shown),8.42
20,O=[N+]([O-])c1ccc(Cl)c(/C=N/N2CCN(Cc3ccc(Cl)cc3)CC2)c1,4.9
21,CN(C)CCCN(C(=O)COc1ccc(Cl)cc1)c1nc2cc3c(cc2s1)OCCO3.Cl,-55
22,CCOC(=O)Cc1csc(NC(=O)c2ccc(S(=O)(=O)N(CCOC)CCOC)cc2)n1,-1.25
23,Cn1c(=O)c2c(nc(CN3CCc4ccccc4C3)n2Cc2ccc(F)cc2)n(C)c1=O,-26.5

row,Compound,"hERG current change (%, negative = inhibition) at 10uM [%]"
1,CC(=O)c1ccc2c(c1)OCCOCCOCCOCCOCCO2,-62.4
2,CCCC(=O)NNC(=O)Nc1ccccc1,19.8
3,O=C(c1ccco1)N1CCN(Cc2cccc(F)c2)CC1,-0.928
4,CCn1c(=O)c2ccccc2n(Cc2ccc([N+](=O)[O-])cc2)c1=O,-77
5,Cl.O=S(=O)(NCCN1CCOCC1)c1cccc(C(F)(F)F)c1,5.32
6,O=C(Cc1ccccc1)N[C@@H](Cc1ccccc1)C(=O)O,7.29
7,O=C(C[n+]1cc(-c2ccc(Cl)cc2)n2c1CCCCC2)c1ccccc1.[Br-],-12.5
8,N#Cc1c(NCCO)nc(NCc2ccccc2)c2c1CCN(Cc1ccccc1)C2,-27.1
9,O=C(/C=C/c1ccc(Cl)cc1)NCCCN1CCOCC1,-71
10,C=CCc1ccc(OCC(O)CN2CCCCC2C)c(OC)c1.Cl (stereo not shown),-55.1
11,O=C1[C@H]2[C@@H](c3ccc(Cl)cc3)N3C(=O)N(c4cccc(Cl)c4)C(=O)[C@@]3(Cc3ccccc3)[C@H]2C(=O)N1C1CCCCC1,-2.02
12,COc1ccccc1CCNC(=O)c1cnn2c(C(F)F)cc(C)nc12,-33.6
13,Cc1ccc(S(=O)(=O)C(CCC(=O)c2ccc(Cl)cc2)C(N)=O)cc1 (stereo not shown),-28.9
14,COc1cccc(OCC(=O)N2CCN(C)CC2)c1,-10.1
15,CCCCn1c(O)c(/C(CC)=N/N2CCCCC2c2cccnc2)c(=O)[nH]c1=S (stereo not shown),-27
16,O=C(CNC(=O)N1CC(=O)Nc2ccccc21)NCc1cccc(Cl)c1,12.8
17,O=C(NC1CCCc2ccccc21)c1ccccc1 (stereo not shown),3.92
18,COc1ccc(C(=O)NCc2nnc(SCC(=O)NO)n2Cc2ccccc2)cc1,-5.01
19,O=C(Nc1ccc2c(c1)OCO2)c1ccc(COc2ccc3c(c2)CCC3)o1,5.22
20,O=C(COc1cccc(Br)c1)Nc1ccc(N2CCOCC2)cc1N1CCOCC1,-50.6
21,Cc1onc(-c2c(Cl)cccc2Cl)c1C(=O)O/N=C(\C#N)c1c(Cl)cccc1Cl,9.4
22,COc1ccc(S(=O)(=O)NCc2cccnc2)cc1NC(=O)c1ccc(C)cc1,-17.6
23,Cc1ccc(NC(=O)C2(NC(=O)c3cccc(N4C(=O)CSC4c4ccccc4)c3)CCCCC2)cc1 (stereo not shown),2.72

row,Compound,"hERG current change (%, negative = inhibition) at 10uM [%]"
1,CC(=O)NCc1ccc(S(=O)(=O)NC(C)CCc2ccccc2)cc1 (stereo not shown),13.3
2,CC1(C)Cc2nc3sc(C(=O)O)c(N)c3cc2CS1,29.4
3,Cc1cccc(C)c1OCC(O)CN1CCC(CN2C(=O)c3cccc4cccc(c34)C2=O)CC1.Cl (stereo not shown),-76.2
4,COc1ccccc1CNC(=S)Nc1ccc2nc(N3CCN(C)CC3)cc(C)c2c1,-1.77
5,CCOc1ccc(Cn2ccnc2CCl)cc1[N+](=O)[O-],-33.2
6,COc1ccc(C(=O)C(Sc2nnc(C)c(=O)[nH]2)c2ccc(OC)cc2)cc1 (stereo not shown),-12.3
7,Cc1ccc(NC(=O)CCN2CCCCC2)cc1.Cl,-0.243
8,Cc1ccc(C)c(CSc2ncccc2C(=O)O)c1,6.29
9,O=C(NC1CCN(Cc2ccc3ccccc3c2)CC1)c1ccccc1,-66.3
10,Cn1cc([C@@H]2C[C@H]3CN(Cc4cccc(Cl)c4)C(=O)[C@]34CCCN24)c(-c2ccccc2)n1,-63.3
11,CCOCCCN(C(=O)c1snc(C(N)=O)c1N)C(C(=O)NCCC(C)C)c1ccc(Cl)cc1 (stereo not shown),-68.1
12,CCc1nnc2n1N=C(c1ccc(Cl)cc1)CS2,8.48
13,CCC(=O)/C=C1/Sc2ccc(OC)cc2N1CC,-4.45
14,CCCCSc1n[nH]c(N)n1,14
15,COc1ccccc1C(C#N)c1cccc(Cl)n1 (stereo not shown),0.219
16,CCOCCCn1c(SCC(=O)NCc2ccc3c(c2)OCO3)nc2ccccc2c1=O,-59
17,Cn1cc(CN2CCC(C(=O)Nc3ccc(Oc4ccccc4F)cc3)CC2)cn1,-65.6
18,Cc1ccc(OCc2nc(C#N)c(N3CCN(Cc4ccccc4)CC3)o2)cc1,-6.23
19,CCNc1nc(=S)nc(NC(C)C)[nH]1,29.6
20,C=CCN1C2CCCC1CC(NC(=O)Nc1cccc(C(C)=O)c1)C2 (stereo not shown),5.52
21,CCNS(=O)(=O)c1ccc(NC(=O)Nc2cccc(OC)c2)cc1,8.01
22,Cc1nc2ccccc2c(=O)n1-c1cccc(NS(=O)(=O)c2ccccc2)c1,-20.9
